PubChem BioAssay (NCATS)
Inconclusive results are not listed. The source made the active and inactive calls. Unless noted, calls follow the shape of the dose curve; as a rule, active = well fitted curve in the direction sought with a large enough effect; inconclusive = small, poorly fitted or top-dose-only effect, or another doubt; inactive = no such curve, though single readings can be large; an effect the other way counts as inactive or inconclusive.

Tests used:
[1] = qHTS profiling for inhibitors of Plasmodium falciparum proliferation (AID 504749);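 also: 0% = DMSO vehicle and full inhibition = artemisinin control; nearly all actives have a fitted effect of over 60% in size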; settings: P. falciparum in erythrocytes, SYBR Green DNA, 72 h, at 28.7 µM (top of the series)
Summary of the method: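 Parasite proliferation within erythrocytes, 72 h exposure. Endpoint: SYBR Green I fluorescence after overnight lysis at room temperature. Controls: 0.29 uM artemisinin, DMSO.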

[2] = Cell Viability - SK-N-SH (AID 435; calls by dose curve;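 also: potency is read from the fitted curve at half-maximal effect; compound exposure lasted 40 h at 37 °C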); settings: SK-N-SH neuroblastoma cell viability qHTS
Summary of the method: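 CellTiter-Glo ATP luminescence, 20 min RT read; cells pre-plated 5 hr, compound 40 hr at 37 °C, 1500 cells/well, complete medium. Normalized DMSO = 0, 100 uM tamoxifen = 100% inhibition; Hill-fit AC50.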

[3] = Cell Viability - NIH 3T3 (AID 541); settings: NIH 3T3 cell viability, qHTS; activity change, negative = cytotoxicity: at 92.2 µM (top of the series);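 also: plate controls were DMSO alone for no effect and tamoxifen positive control for full effect; nearly all actives have a fitted effect of over 25% in size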
Summary of the method: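 Mouse NIH 3T3 fibroblasts, 1000 cells/well, rested 5 hr at 37 °C, then exposed to compound for 40 hr at 37 °C in complete medium. Viability read as intracellular ATP by CellTiter-Glo luminescence; AC50 from Hill-equation fits of concentration-response data.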

[4] = Cell Viability - H-4-II-E (AID 543); settings: H-4-II-E rat hepatoma viability; series mostly up to 92.2 µM; also: % is scaled to controls: 0 for no effect and ±100 for the full control effect; nearly all actives have a fitted effect of over 35% in size
Summary of the method: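 Rat hepatoma H-4-II-E cells, 1500 per well, treated 40 h at 37 °C in complete medium. Cellular ATP read by CellTiter-Glo luminescence; AC50 from Hill fits of concentration-response.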

[5] = Cell Viability - SH-SY5Y (AID 544); settings: SH-SY5Y neuroblastoma cell viability; series mostly up to 92.2 µM;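 also: 0% = DMSO alone and -100% = 100 µM tamoxifen; nearly all actives have a fitted effect of over 55% in size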
Summary of the method: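 SH-SY5Y human neuroblastoma cells (1500/well) incubated 5 h, then compound-treated 40 h at 37 °C in complete medium. Viability read as intracellular ATP by CellTiter-Glo luminescence after 20 min; AC50 from Hill-equation fits of qHTS concentration-response.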

[6] = Cell Viability - LYMP2-002 (AID 977); settings: LYMP2-002 lymphoblastoid cell viability, qHTS; series mostly up to 92.2 µM;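 also: plate controls were DMSO only for no effect and 92 µM tetraoctylammonium bromide for full effect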
Summary of the method: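 Luminescent ATP readout (CellTiter-Glo, 30 min room temperature) after 24 h compound exposure at 37 C of a human lymphoblastoid line, 2500 cells/well. AC50 values derived by standard Hill fitting of qHTS concentration-response data.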

[7] = Cell Viability - LYMP2-006 (AID 978); settings: LYMP2-006 lymphoblastoid cell viability, qHTS; series mostly up to 92.2 µM; also: % is scaled to controls: 0 for no effect and ±100 for the full control effect; nearly all actives have a fitted effect of over 60% in size
Summary of the method: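 qHTS, 1536-well; 2500 cells/well, 5 hr 37 C; cpd 24 hr 37 C; CellTiter-Glo 30 min RT; luminescence. Tetraoctylammonium bromide pos. ctrl. AC50 via Hill eqn.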

[8] = Cell Viability - LYMP2-007 (AID 979); settings: LYMP2-007 lymphoblastoid cell viability; series mostly up to 92.2 µM;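 also: cells exposed to compound for 24 h before reading; 0% = DMSO only and the negative end = 92 µM tetraoctylammonium bromide; nearly all actives have a fitted effect of over 60% in size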
Summary of the method: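 Human lymphoblastoid LYMP2-007 cells (2500/well) preincubated 5 h at 37 C, then treated 24 h at 37 C in complete medium. Viability by CellTiter-Glo ATP luminescence after 30 min at room temperature; AC50 from Hill fits.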

[9] = Cell Viability - LYMP2-008 (AID 980); settings: LYMP2-008 lymphoblastoid cell viability, qHTS; series mostly up to 92.2 µM; also: % is scaled to controls: 0 for no effect and ±100 for the full control effect; nearly all actives have a fitted effect of over 60% in size
Summary of the method: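 LYMP2-008 lymphoblastoid cells (2500/well) plated 5 h, then treated 24 h at 37 C in complete medium. Viability read as intracellular ATP by CellTiter-Glo luminescence after 30 min at room temperature; AC50 from Hill fits.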

[10] = Cell Viability - LYMP2-010 (AID 981); settings: LYMP2-010 lymphoblastoid cell viability, qHTS; series mostly up to 92.2 µM; also: % is scaled to controls: 0 for no effect and ±100 for the full control effect; nearly all actives have a fitted effect of over 55% in size
Summary of the method: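 Human lymphoblastoid LYMP2-010 cells (2500/well) treated 24 h at 37 C in complete medium; viability read as intracellular ATP by CellTiter-Glo luminescence. AC50 from Hill fits of concentration-response data; tetraoctylammonium bromide positive control.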

[11] = Cell Viability - LYMP2-012 (AID 982); settings: LYMP2-012 lymphoblastoid cell viability qHTS; series mostly up to 92.2 µM;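 also: cellular ATP by luciferase luminescence where a drop means cytotoxicity; cells exposed to compound for one day before reading; 0% = DMSO only and full loss = 92 µM tetraoctylammonium bromide; nearly all actives have a fitted effect of over 55% in size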
[12] = Cell Viability - LYMP2-016 (AID 984); settings: LYMP2-016 lymphoblastoid cell viability, qHTS; series mostly up to 92.2 µM; also: % is scaled to controls: 0 for no effect and ±100 for the full control effect; nearly all actives have a fitted effect of over 55% in size
Summary of the method: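 qHTS, 1536-well: 2500 LYMP2-016 cells/well, 5 hr 37 C, compound added, 24 hr 37 C, CellTiter-Glo 30 min RT, luminescence. Tetraoctylammonium bromide positive control. AC50 via Hill fit.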

[13] = Cell Viability - LYMP2-018 (AID 985); settings: LYMP2-018 lymphoblastoid cells, viability (qHTS); series mostly up to 92.2 µM;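 also: compound exposure lasted 24 hr at 37 °C; plate controls were DMSO only for no effect and tetraoctylammonium bromide at 92 µM for full effect; nearly all actives have a fitted effect of over 50% in size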
Summary of the method: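 Human lymphoblastoid LYMP2-018 cells, 2500/well, settled 5 hr at 37 C then exposed to compound 24 hr at 37 C; intracellular ATP measured by CellTiter-Glo luminescence. AC50 from Hill-equation concentration-response fits.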

[14] = Cell Viability - LYMP2-024 (AID 988); settings: LYMP2-024 lymphoblastoid cell viability; series mostly up to 92.2 µM
Summary of the method: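 Human lymphoblastoid LYMP2-024 cells (2500/well) rested 5 hr, then treated with compound for 24 hr at 37 C in complete medium. Viability was measured as intracellular ATP by CellTiter-Glo luminescence. AC50 values came from Hill-equation fits.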

[15] = Cell Viability - LYMP1-002 - Assay at 40 hr (AID 994); settings: LYMP1-002 lymphoblastoid cell viability; series mostly up to 92.2 µM
Summary of the method: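 LYMP1-002 human lymphoblastoid cells (2500/well, complete medium) were treated with compounds for 40 hr at 37 C. Intracellular ATP was measured by CellTiter-Glo luminescence, and AC50 values came from Hill-equation fits of concentration-response data; tetraoctylammonium bromide was the positive control.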

[16] = qHTS assay for small molecule activators of the nuclear factor-kappa B (NF-kB) signaling pathway (AID 651749; active = well fitted activation curve with a large enough effect in the signal ratio; the % refers to the signal ratio; also: % of control where 0% means no effect); settings: NF-kB-bla ME-180 cells, beta-lactamase FRET ratio, 16 h; stronger effect = higher value
Summary of the method: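 Screening used 2,000 ME-180 reporter cells per well exposed to pinned compound (23 nL) or DMSO; after 16 hr at 37C, beta-lactamase expression under NF-kB control was assessed through FRET.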

[17] = qHTS assay for small molecule disruptors of the mitochondrial membrane potential - 1 hr assay (AID 651754; calls by dose curve; also: % is scaled to controls: 0 for no effect and ±100 for the full control effect; nearly all actives have a fitted effect of over 35% in size); settings: series mostly up to 92.2 µM
Summary of the method: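 HepG2 cells, attached overnight, were exposed to compound for 1 hr at 37C, then stained 30 min with a potentiometric dye. Ratio of red aggregate (590nm) to green monomer (535nm) fluorescence reports membrane potential; collapse shifts signal toward green.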

[18] = target: Tumor necrosis factor (Homo sapiens) (UniProt P01375); experiment: qHTS assay to identify small molecules that stimulate Tumor Necrosis Factor-alpha (TNF-alpha) secretion (AID 651757; active = well fitted curve in the direction sought with a large enough effect in the signal ratio; the % refers to the signal ratio; also: 0% is about no effect); settings: Human cells, HTRF 665/615 ratio; series mostly up to 92.2 µM
Summary of the method: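 THP-1 cells (3000/well) exposed to compounds 17 hrs at 37 C. Secreted TNF-alpha detected by HTRF with cryptate- and XL665-labeled anti-TNF-alpha antibodies after 3 hr at room temperature.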

[19] = qHTS assay for small molecule antagonists of the retinoid-related orphan receptor gamma (ROR-gamma) signaling pathway - cell viability counter screen (AID 720652; active = well fitted curve in the direction sought with a large enough effect in the repeat runs; an effect the other way counts as inactive or inconclusive;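 also: CHO reporter cells with doxycycline-induced ROR-gamma expression; compound exposure lasted 16 hr before ATP read; % is scaled to controls: 0 for no effect and ±100 for the full control effect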); settings: RORgamma reporter cell line viability counter screen; series mostly up to 92.2 µM
Summary of the method: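 CHO cells carrying TET-inducible ROR and RORE-luciferase reporter, plated 5 hr, then dosed with compound plus doxycycline. After 16 hr at 37 C, viability read as intracellular ATP by CellTiter-Glo luminescence.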

[20] = target: Peroxisome proliferator-activated receptor gamma (Homo sapiens) (UniProt P37231); experiment: qHTS assay for small molecule antagonists of peroxisome proliferator-activated receptor gamma signaling (AID 588537; active = well fitted inhibition curve with a large enough effect in the signal ratio, with a control signal flat, not every such curve was filed as active; the % refers to the signal ratio;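 also: reporter cells co-stimulated with 50 nM rosiglitazone agonist during compound treatment; % of control where 0% means no effect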); settings: HEK293 PPARg-UAS-bla, beta-lactamase ratio, antagonist mode; series mostly up to 76.8 µM
Summary of the method: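 We seeded GeneBLAzer HEK293 reporter cells at 3000 per well, allowed 6-6.5 h attachment at 37 C, then co-treated with test compound titrations and 50 nM rosiglitazone overnight (16 h). Inhibition was quantified from 460/530 nm emission ratios.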

Peroxisome proliferator-activated receptor gamma (Homo sapiens), sequence (P37231 whole entry, looked up): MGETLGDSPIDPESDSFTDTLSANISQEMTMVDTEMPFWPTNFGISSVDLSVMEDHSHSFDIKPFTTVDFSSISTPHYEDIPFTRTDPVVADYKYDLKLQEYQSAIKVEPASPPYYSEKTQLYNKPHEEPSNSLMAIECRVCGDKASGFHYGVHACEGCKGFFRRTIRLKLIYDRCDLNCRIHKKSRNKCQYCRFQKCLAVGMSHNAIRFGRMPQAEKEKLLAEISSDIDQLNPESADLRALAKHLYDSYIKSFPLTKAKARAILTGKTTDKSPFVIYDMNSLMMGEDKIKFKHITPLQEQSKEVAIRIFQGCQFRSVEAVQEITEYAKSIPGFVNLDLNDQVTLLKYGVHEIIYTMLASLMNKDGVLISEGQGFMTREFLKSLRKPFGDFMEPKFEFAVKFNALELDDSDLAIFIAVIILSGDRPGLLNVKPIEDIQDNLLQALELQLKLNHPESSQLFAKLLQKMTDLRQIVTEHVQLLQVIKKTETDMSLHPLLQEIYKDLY
Tumor necrosis factor (Homo sapiens), sequence (P01375 whole entry, looked up): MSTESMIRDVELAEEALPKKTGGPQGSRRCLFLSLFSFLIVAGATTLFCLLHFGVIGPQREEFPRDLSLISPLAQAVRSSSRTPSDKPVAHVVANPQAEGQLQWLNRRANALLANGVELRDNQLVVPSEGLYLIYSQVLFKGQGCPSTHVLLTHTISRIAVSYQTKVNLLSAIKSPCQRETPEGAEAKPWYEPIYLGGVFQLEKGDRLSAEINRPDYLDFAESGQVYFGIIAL

CC(=O)OC1CC2CCC1(C)C2(C)C (stereo unspecified)
inactive: activity, negative = inhibition ([1]; parasite line A) 6.76% | activity, negative = inhibition ([1]; parasite line B) 13.6%

C=CC(=C)CCC=C(C)C
inactive: Potency [2] > 92 µM | Potency [3] | Potency [4] | Potency [5] | Potency [6] | Potency [7] | Potency [8] | Potency [9] | Potency [10] | Potency [11] | Potency [12] | Potency [13] | Potency [14] | Potency [15] | activation [16] -0.615% | Potency [17] | outcome [18] | Potency [19]

COc1cc(/C=C/c2ccccc2)oc(=O)c1
inactive: Potency [6] | Potency [7] | Potency [8] | Potency [9] | Potency [10] | Potency [11] | Potency [12] | Potency [13] | Potency [14] | Potency [15] | outcome [20] | Potency [17]

O=C(O)c1ccccc1
inactive: Potency [2] > 92 µM | Potency [3] | Potency [4] | Potency [5] | Potency [6] | Potency [7] | Potency [8] | Potency [9] | Potency [10] | Potency [11] | Potency [12] | Potency [13] | Potency [14] | Potency [15] | outcome [20] | outcome [18] | Potency [19]

C=CC(C)(CCC=C(C)C)OC(C)=O (stereo unspecified)
inactive: outcome [20] | activation [16] -0.624%
